# Records with an inconclusive call do not appear. The source made the active and inactive calls. Calls come from the whole dose curve; as a rule, active = well fitted inhibition curve with a large enough effect in the signal ratio in the repeat runs (not every such curve was filed as active); inconclusive = weak or mixed curves, or effect the other way; inactive = no such curve, though single readings can be large or run the other way; the % refers to the signal ratio.
# Molecular target: Glucocorticoid receptor (Homo sapiens) (UniProt P04150)
# Sequence (P04150 whole entry, looked up): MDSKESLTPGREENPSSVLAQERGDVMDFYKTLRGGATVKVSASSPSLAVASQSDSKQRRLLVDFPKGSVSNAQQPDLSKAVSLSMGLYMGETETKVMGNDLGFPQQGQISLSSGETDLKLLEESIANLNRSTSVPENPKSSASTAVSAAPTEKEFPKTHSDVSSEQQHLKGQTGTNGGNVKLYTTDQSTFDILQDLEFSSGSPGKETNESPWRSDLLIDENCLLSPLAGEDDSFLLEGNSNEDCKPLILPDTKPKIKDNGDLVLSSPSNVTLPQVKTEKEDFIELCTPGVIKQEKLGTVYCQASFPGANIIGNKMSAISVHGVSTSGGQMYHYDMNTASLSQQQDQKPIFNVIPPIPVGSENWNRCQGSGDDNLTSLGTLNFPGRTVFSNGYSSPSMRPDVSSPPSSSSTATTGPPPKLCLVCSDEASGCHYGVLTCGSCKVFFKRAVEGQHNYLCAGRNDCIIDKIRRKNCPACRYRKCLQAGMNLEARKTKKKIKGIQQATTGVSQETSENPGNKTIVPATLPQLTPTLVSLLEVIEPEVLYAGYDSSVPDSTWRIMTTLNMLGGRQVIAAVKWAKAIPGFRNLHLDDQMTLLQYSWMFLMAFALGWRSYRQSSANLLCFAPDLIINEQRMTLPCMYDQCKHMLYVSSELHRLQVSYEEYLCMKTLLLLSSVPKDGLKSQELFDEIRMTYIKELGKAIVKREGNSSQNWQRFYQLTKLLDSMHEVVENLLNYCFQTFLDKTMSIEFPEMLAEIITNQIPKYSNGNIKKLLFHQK
# Test: qHTS assay to identify small molecule antagonists of the glucocorticoid receptor (GR) signaling pathway (AID 720692)
# Conditions: GR-bla HeLa, beta-lactamase FRET ratio, dexamethasone-stimulated, 18 h; series mostly up to 58.5 µM; activity change, negative = inhibition: at the top concentration
# From the text: U.S. Tox21 Program National Center for Advancing Translational Sciences [NCATS] NIH Chemical Genomics Center [NCGC] U.S. Environmental Protection Agency [EPA] National Institutes of Environmental Health Sciences [NIEHS] National Toxicology Program [NTP] U.S. Food and Drug Administration [FDA] Tox21 Assay Overview: The Glucocorticoid receptor (GR) is one of the members of the nuclear receptor family of ligand-dependent transcription factors. GR plays a critical role in carbohydrate, protein and lipid metabolisms and programmed cell death. CellSensor GR-bla HeLa cell line (Invitrogen) contains a beta-lactamase reporter gene under the control of the glucocorticoid response element stably integrated into HeLa cells, a cervical cancer cell line that expresses glucocorticoid receptor. The activation of the reporter gene under culture conditions can be detected by fluorescence intensity. This cell line has been used to screen the Tox21 10K compound library and to identify the compounds that inhibit the GR signaling.
# Tox21 Assay Protocol Summary: The GR-bla HeLa cells were dispensed at 1500 cells/5 ul/well in 1536-well black wall/clear bottom plates using a Multidrop Combi (ThermoFisher Scientific, Waltham, MA) dispenser. After the assay plates were incubated at a 37 C/5% CO2 incubator for 4 hours, 23 nL of compounds dissolved in DMSO, positive controls or DMSO only was transferred to the assay plate by a pintool station (Kalypsys, San Diego, CA), followed by addition of 1 uL of dexamethasone (5 nM, final concentration in the well). The plates were incubated at 37 C for 18 hours. After 1 uL of LiveBLAzerTM B/G FRET substrate was added using a Flying Reagent Dispenser (Aurora Discovery, San Diego, CA), the plates were incubated at room temperature for 2 hours, and fluorescence intensity was measured by an Envision plate reader (PerkinElmer, Shelton, CT).
# % is set by controls: 0 for no effect and ±100 for the full control effect; potency is the fitted concentration of half-maximal effect.
SMILES,Potency,"activity change, negative = inhibition"
CCOC(C)OCC,inactive,
CCCC(=O)OCCC(C)C,,1.23% (inactive)
Nc1ccc(C(=O)Oc2ccccc2)c(O)c1,,-3.7% (inactive)
O=C(O)c1ccncc1,,-9.26% [at 78.9 µM] (inactive)
CCOC(OCC)OCC,,-9.32% (inactive)
CCOc1ccc2c(c1)C(C)CC(C)(C)N2 (stereo not given),,0.252% (inactive)
C=C[Si](OCC)(OCC)OCC,,-0.114% (inactive)
CC(C)(O)C(=O)O,,-2.57% (inactive)
O=C1OC(=O)C2CC=CCC12 (stereo not given),,-2.26% [at 78.9 µM] (inactive)
CCC(CC)C(=O)O,,1.12% (inactive)
O=C(OCCCCCOC(=O)c1ccccc1)c1ccccc1,,0.611% (inactive)
CC(C)(C(=O)O)c1ccc(C(O)CCCN2CCC(C(O)(c3ccccc3)c3ccccc3)CC2)cc1 (stereo not given),,2.9% (inactive)
O=C(O)c1ccc(O)c(O)c1,,-18.5% (inactive)
CCC[Si](OC)(OC)OC,,-16.6% (inactive)
CCC(C)C1N=C(C)C(C)S1 (stereo not given),,-16.5% (inactive)
Cc1cccc(C)c1NC(=O)CN1CCCC1,,-6.17% (inactive)
C=CCCC,,-4.05% [at 78.9 µM] (inactive)
O=c1c2ccccc2oc2ccccc12,,23.7% (inactive)
CCCOC(C)=O,,-15.6% (inactive)
C=CC(C)CCC=C(C)C (stereo not given),,-3.74% (inactive)

SMILES,Potency,"activity change, negative = inhibition"
CCCCCCCCCCCC(=O)OCC,,3.21% (inactive)
O=[N+]([O-])c1ccc(Cl)cc1Cl,,-1.03% (inactive)
N#Cc1ccc(CC(=O)c2cccc(C(F)(F)F)c2)cc1,,13% (inactive)
Cc1ccc(S(=O)(=O)NC(=O)NC2CCCC2)cc1,,2.54% (inactive)
CCCCCCCCCCCCCCCCC(=O)O,,-15.4% (inactive)
CC(C(=O)O)c1ccc(/C=C2\CCCCC2=O)cc1 (stereo not given),,-4.41% (inactive)
OCCc1ccncc1,,-7.89% (inactive)
C/C(=C\C(C)CC(C)CC(C)C)C1CC(=O)OC1=O (stereo not given),24.6 µM (active),
c1ccc(-c2ccc(-c3ccccc3)cc2)cc1,,-9.17% [at 27 µM] (inactive)
CCCCCO,,1.95% (inactive)
CCCCCCCCNC,,4.49% (inactive)
CC(=O)Oc1cccc2c1C(=O)c1c(OC(C)=O)cc(C(=O)O)cc1C2=O,,0.206% (inactive)
CCCCOc1ccc(N)cc1,,12.4% (inactive)
CCCC1CCCC(=O)O1 (stereo not given),,9.75% (inactive)
CS(C)=O,,-8.79% (inactive)
Cc1c(Cl)cccc1[N+](=O)[O-],,-2.16% (inactive)
COC(=O)c1cc(Cl)ccc1[N+](=O)[O-],,6.3% (inactive)
CC(=O)c1cccnc1,,-1.77% (inactive)
Nc1cccc2c(=O)[nH][nH]c(=O)c12,,-12.2% [at 78.9 µM] (inactive)
C=CC(C)(O)CC/C=C(/C)CCC=C(C)C (stereo not given),,-19.6% (inactive)

# From PubChem BioAssay (Tox21)
